In the library only some 3.4% were active in any assay of this set; here they are far more common.
TEAD-YAP inh: TEAD-YAP interaction inhibition; inhibition, % at 9.12 µM; 640,000 compounds, 1.4% hits; HEK-TIYL cells, TEAD-Gal4/YAP UAS-luciferase luminescence; AID 1259422; in the data active = inhibition above about 32%;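 note: 0% = median of test compound wells and 100% = reference inhibitor wells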
FBW7 act: human FBW7 E3 ligase activation, primary screen; AlphaScreen FBW7–phospho-cyclin E peptide binding, activator screen; 650,000 compounds, 0.13% hits; normalized activity (activation), % at 26.1 µM; Q969H0; in the data active = normalized activity above about 1.9%;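 note: purified mutant Fbw7 with reduced substrate affinity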
GPR151 activ: human GPR151 activation. Q8TDV0. PathHunter beta-arrestin GPR151 cells, luminescence. activation, % at 11.2 µM. 650,000 compounds, 1% hits; in the data active = activation above about 4.9%;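 note: 0% = median of compound wells and 100% = cells with positive control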
MITF primary: blocks human microphthalmia-associated transcription factor. AlphaScreen MITF homodimerization, bead proximity signal. AID 1259374. O75030. inhibition, % at 2.6 µM. 650,000 compounds, 0.91% hits; in the data active = inhibition above about 50%;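 note: 0% = vehicle wells with protein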
Target sequence (O75030 whole entry, looked up): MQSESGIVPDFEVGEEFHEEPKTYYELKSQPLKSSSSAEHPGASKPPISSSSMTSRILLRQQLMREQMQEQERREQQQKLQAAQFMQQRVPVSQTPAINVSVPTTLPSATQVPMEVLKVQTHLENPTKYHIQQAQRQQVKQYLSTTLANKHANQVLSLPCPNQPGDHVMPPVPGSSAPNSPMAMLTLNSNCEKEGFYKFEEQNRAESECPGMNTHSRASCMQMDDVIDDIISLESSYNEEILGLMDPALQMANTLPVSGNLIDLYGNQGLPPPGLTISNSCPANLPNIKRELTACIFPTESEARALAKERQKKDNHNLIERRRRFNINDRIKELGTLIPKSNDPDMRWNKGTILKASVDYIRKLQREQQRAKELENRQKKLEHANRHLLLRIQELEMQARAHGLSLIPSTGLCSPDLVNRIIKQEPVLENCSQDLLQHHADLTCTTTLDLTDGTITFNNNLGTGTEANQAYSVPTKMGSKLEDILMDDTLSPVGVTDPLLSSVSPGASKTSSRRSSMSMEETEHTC
MITF confirm: human MITF inhibition, confirmation; AlphaScreen MITF homodimerization, biotin/His-MITF beads; 4,700 compounds, 16% hits; inhibition, % at 2.6 µM; shares compounds with MITF primary;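 active = inhibition above a cutoff derived from the DMSO control wells, cut at about 28% in these data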;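 note: 0% = MITF dimer wells with DMSO only; inhibitors lower the bead chemiluminescence by keeping MITF from dimerizing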
AS interf DR: optically interferes with AlphaScreen signal in dose response. AlphaScreen optical interference counterscreen, cell-free. 480 compounds, 6% hits. AID 1259373. shares compounds with MITF primary. IC50, µM; call rule not given here
AlphaScreen intf2: AlphaScreen optical interference, counter-screen | inhibition, % at 2.6 µM | 4,700 compounds, 7.6% hits | LysRS AlphaScreen counterscreen, signal interference, triplicate | shares compounds with MITF primary;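 active = inhibition above a cutoff derived from the DMSO control wells, cut at about 30% in these data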
An asterisk follows results filed as active.

`Cc1cc(C(=O)N=c2sc3cc4c(cc3n2C)OCCO4)no1` gave TEAD-YAP inh -23.2, FBW7 act -0.1, GPR151 activ 0.3, MITF primary 76.3*, MITF confirm 1.6 and AlphaScreen intf2 -6.1.
For CSCC(=O)N1CCN(c2ccc([N+](=O)[O-])cc2)CC1 the results were TEAD-YAP inh 1.9, FBW7 act 0.0, GPR151 activ 0.3 and MITF primary 4.2.
Screening COc1ccc(N=CC2=C(O)c3ccccc3C2=O)cc1OC returned TEAD-YAP inh 11.5, FBW7 act 0.1, GPR151 activ -1.8 and MITF primary 10.1.
CCCCn1c(SCC(=O)Nc2ccccc2)nc2c1c(=O)n(C)c(=O)n2C was read as TEAD-YAP inh 7.5, FBW7 act 0.8, GPR151 activ -0.5 and MITF primary 14.2.
Screening COc1ccc(CN2CCN(Cc3ccccc3Cl)CC2)cc1OC returned TEAD-YAP inh 0.1, FBW7 act -0.2, GPR151 activ 0.6, MITF primary 70.7*, MITF confirm 10.9 and AlphaScreen intf2 21.6.
For COc1cc(OC)c(OC)cc1CN1CCN(Cc2cccn2C)CC1 the results were TEAD-YAP inh -4.5, FBW7 act -0.5, GPR151 activ -1.2, MITF primary 63.4*, MITF confirm 13.4 and AlphaScreen intf2 17.6.
Screening CCc1ccc(CN2CCN(S(=O)(=O)c3ccccc3[N+](=O)[O-])CC2)cc1 returned TEAD-YAP inh -3.7, FBW7 act -0.2, GPR151 activ 0.1 and MITF primary 28.1.
`Cc1ccc(N(CCCCN2C(=O)c3ccccc3C2=O)C(=O)c2ccc([N+](=O)[O-])cc2)cc1` gave TEAD-YAP inh -1.6, FBW7 act 0.1, GPR151 activ -1.5, MITF primary 63.9*, MITF confirm 5.2 and AlphaScreen intf2 14.6.
Screening O=S(=O)(c1ccccc1)N1CCN(Cc2ccccc2Br)CC1 returned TEAD-YAP inh 6.2, FBW7 act 0.0, GPR151 activ 0.0, MITF primary 72.9*, MITF confirm 10.1 and AlphaScreen intf2 15.7.
Screening CCCOc1ccc(OCC(=O)c2[nH]c(C)c(C(C)=O)c2C)cc1 returned TEAD-YAP inh 29.7, FBW7 act 0.1, GPR151 activ 0.1 and MITF primary 14.9.
Screening CCCCNC(=O)c1sc2nc(C)nc(N(C)c3ccc(C(C)C)cc3)c2c1C returned TEAD-YAP inh -5.1, FBW7 act 0.4, GPR151 activ 4.8 and MITF primary -8.1.
`CN(CCc1ccccn1)C(=O)c1ccc(F)cc1` gave TEAD-YAP inh 3.8, FBW7 act 0.1, GPR151 activ -0.7, MITF primary 77.2*, MITF confirm -0.1 and AlphaScreen intf2 3.2.
COc1cccc(COC(=O)Nc2ccc(-c3cn[nH]c3)cc2N(C)CCN(C)C)c1 was read as TEAD-YAP inh -16.3, FBW7 act 1.0, GPR151 activ -1.4, MITF primary 68.2*, MITF confirm 73.2*, AS interf DR >6.48 and AlphaScreen intf2 10.9.
`CC(C)CN(CC(C)C)C(=S)NC1CCCCC1` gave TEAD-YAP inh 5.5, FBW7 act 0.0, GPR151 activ -0.3, MITF primary 68.8*, MITF confirm 7.9 and AlphaScreen intf2 7.6.
For Cc1ccc(CCC(=O)Nc2ccc(-c3cn4c5c(nnc4n3)CCCC5)cc2)o1 the results were TEAD-YAP inh -12.1, FBW7 act -0.4, GPR151 activ 1.0, MITF primary 56.2*, MITF confirm 66.4*, AS interf DR >6.48 and AlphaScreen intf2 -2.0.
CCc1ccc(CN2CCN(C(=O)c3ccccc3F)CC2)cc1 was read as TEAD-YAP inh 16.2, FBW7 act 0.1, GPR151 activ -0.5, MITF primary 50.8*, MITF confirm 7.9 and AlphaScreen intf2 10.1.
`CCS(=O)(=O)N1CCN(Cc2ccc(OCc3ccccc3)c(OC)c2)CC1` gave TEAD-YAP inh 0.4, FBW7 act 0.1, GPR151 activ 1.1, MITF primary 51.5*, MITF confirm 13.9 and AlphaScreen intf2 9.6.
`C/C(=N\NC(=O)c1cc(-c2ccccc2Cl)n[nH]1)c1ccc(O)cc1` gave TEAD-YAP inh 16.8, FBW7 act 0.1, GPR151 activ -1.1 and MITF primary 2.2.
`CCOC(=O)c1ccc(NC(=S)NC(=O)/C=C/c2ccco2)cc1` gave TEAD-YAP inh -1.3, FBW7 act 0.1, GPR151 activ -0.1, MITF primary 69.1*, MITF confirm 3.7 and AlphaScreen intf2 3.3.
For Oc1ccc(N2CCN(Cc3nnnn3Cc3ccc(F)cc3)CC2)cc1 the results were TEAD-YAP inh -1.7, FBW7 act 0.1, GPR151 activ -0.2 and MITF primary -1.1.
O=C(c1ccncc1)N1CCN(Cc2ccccc2[N+](=O)[O-])CC1 was read as TEAD-YAP inh -6.5, FBW7 act -0.3, GPR151 activ -0.8, MITF primary 78.4*, MITF confirm 73.8*, AS interf DR >6.13 and AlphaScreen intf2 -9.6.
O=C(NCc1cccs1)c1nn2c(C(F)(F)F)cc(-c3ccc(Br)cc3)nc2c1Cl was read as TEAD-YAP inh -8.0, FBW7 act -0.2, GPR151 activ 1.2 and MITF primary -4.3.
For CCN(CC)C(=O)C1CCCN(Cc2ccc(C(F)(F)F)cc2)C1 (stereo not given) the results were TEAD-YAP inh 14.5, FBW7 act 0.0, GPR151 activ 0.3, MITF primary 53.3*, MITF confirm -2.4 and AlphaScreen intf2 -1.6.
CN=C1S/C(=C\c2ccsc2)C(=O)N1C was read as TEAD-YAP inh -12.6, FBW7 act 0.0, GPR151 activ 0.7 and MITF primary -8.9.
Screening COc1ccc(CN2CCN(Cc3ccc(OC)c(Br)c3)CC2)c(OC)c1 returned TEAD-YAP inh -8.9, FBW7 act -0.2, GPR151 activ 0.4, MITF primary 63.1*, MITF confirm 1.8 and AlphaScreen intf2 5.3.
`c1cncc(-c2nc3c(c(N4CCOCC4)n2)CNCC3)c1` gave TEAD-YAP inh -23.4, FBW7 act 0.3, GPR151 activ -1.7 and MITF primary 12.8.
For O=[N+]([O-])c1ccc(S(=O)(=O)N2CCN(Cc3ccccc3Br)CC2)cc1 the results were TEAD-YAP inh -6.8, FBW7 act -0.4, GPR151 activ 0.3, MITF primary 80.0*, MITF confirm 11.6 and AlphaScreen intf2 9.3.
Screening Cn1c(COc2ccccc2)c(C#N)c2ccccc21 returned TEAD-YAP inh -40.9, FBW7 act 0.0, GPR151 activ -1.4 and MITF primary 0.0.
O=C(C1C(c2ccccc2)C1(Cl)Cl)N1CCCCC1 (stereo not given) was read as TEAD-YAP inh 1.8, FBW7 act -0.1, GPR151 activ 0.3 and MITF primary 10.0.
O=c1[nH]c2ccccc2n1CN1CCc2ccccc2C1 was read as TEAD-YAP inh -1.4, FBW7 act 0.3, GPR151 activ 0.8, MITF primary 51.4*, MITF confirm 10.8 and AlphaScreen intf2 13.2.
CC(=O)O[C@H]1C(=O)[C@@]2(C)[C@H]([C@H](OC(=O)[14c]3[14cH][14cH][14cH][14cH][14cH]3)[C@]3(O)C[C@H](OC(=O)[C@H](O)[C@@H](NC(=O)c4ccccc4)c4ccccc4)C(C)=C1C3(C)C)[C@]1(OC(C)=O)CO[C@@H]1C[C@@H]2O was read as FBW7 act -0.1, GPR151 activ 2.3 and MITF primary -30.9.
For O=C(O)c1ccc(NC(=O)c2ccccc2)c(NC(=O)c2ccccc2)c1 the results were TEAD-YAP inh 0.1, FBW7 act 0.6, GPR151 activ -0.9 and MITF primary -1.9.
